The supplement of paper PMC10849652
Targets with a hit are over-represented here; the source holds about 8,800 in all. About 0.5% of all pairs of compound and target were hits.

Tests used:
Assay in all cases: log2 fold change, soluble protein after heating vs DMSO (PISA); higher = thermal stabilisation; K562 lysate, 10 uM; active = over 0.2 and 3.5 SD of the protein, either way, in both replicates (recomputed)
[1] = compound: CCCS(=O)(=O)Nc1ccc(F)c(C(=O)c2c[nH]c3ncc(-c4ccc(Cl)cc4)cc23)c1F [vemurafenib]
In short: (§1)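 Values give the log-two fold change in thermal stability against solvent controls, from duplicates. Crude K562 extract at 1 mg/mL protein, made by dounce homogenisation in PBS pH 7.4 with 1 mM MgCl2, was treated with 10 μM compound for 30 min. After 3 min heating across 48°C-58°C, aliquots were pooled, adjusted to 0.5% NP-40 at 4°C and centrifuged at 21,000xg for 90 min. The supernatant was measured by TMTpro 16plex LC-MS/MS with channel sums equalised.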

[2] = compound: CCCS(=O)(=O)Nc1ccc(F)c(C(=O)c2c[nH]c3ncc(Cl)cc23)c1F
In short: as §1

[3] = compound: CCN(CCCOc1ccc2c(Nc3cc(CC(=O)Nc4cccc(F)c4)[nH]n3)ncnc2c1)CCOP(=O)(O)O [barasertib]
In short: as §1

[4] = compound: CC[C@@H]1C(=O)N(C)c2cnc(Nc3ccc(C(=O)NC4CCN(C)CC4)cc3OC)nc2N1C1CCCC1
In short: as §1

[5] = compound: CC[C@@H]1C(=O)N(C)c2cnc(Nc3ccc(C(=O)N[C@H]4CC[C@H](N5CCN(CC6CC6)CC5)CC4)cc3OC)nc2N1C(C)C [volasertib]
In short: as §1

[6] = compound: CCn1c(C(=O)N(C2CC2)C2CC2)cc2c3c(ncn3C)c(Nc3cc(C)n(C)n3)nc21
In short: as §1

[7] = compound: CCn1cc(-c2ccnc3[nH]c(-c4cccc(CN(C)C)c4)cc23)c(-c2ccc(NC(=O)N(C)C)cc2)n1
In short: as §1

[8] = compound: CN1CCC(CNc2ccc3ncc(-c4cccc(OC(F)(F)F)c4)n3n2)CC1
In short: as §1

[9] = compound: CN1CCN(CCOc2cc(OC3CCOCC3)c3c(Nc4c(Cl)ccc5c4OCO5)ncnc3c2)CC1 [saracatinib]
In short: as §1

[10] = compound: CN1CCN(c2nc(C3=C(c4c[nH]c5ccccc45)C(=O)NC3=O)c3ccccc3n2)CC1 [sotrastaurin]
In short: as §1

[11] = compound: CN1CC[C@H](c2c(O)cc(O)c3c(=O)cc(-c4ccccc4Cl)oc23)[C@H](O)C1 [alvocidib]
In short: as §1

[12] = compound: CN1CCc2c(c3ccccc3n2Cc2ccc(C(=O)NO)cc2)C1 [Tubastatin A]
In short: as §1

[13] = compound: CNC(=O)C1=CC=CC=C1NC2=NC(=NC=C2Cl)NC3=C(C=C(C=C3)N4CCOCC4)OC
In short: as §1

[14] = compound: CNC(=O)c1ccc(Nc2ncc(C(F)(F)F)c(NCc3nccnc3N(C)S(C)(=O)=O)n2)cc1 [defactinib]
In short: as §1

[15] = compound: CNc1nc(-c2ccc3c(N)n[nH]c3c2)cc(N2C[C@@H](C(=O)NC3CCCCC3)CC[C@H]2C)n1
In short: as §1

[16] = compound: COC(=O)N[C@@H](C)CNc1nccc(-c2cn(C(C)C)nc2-c2cc(Cl)cc(NS(C)(=O)=O)c2F)n1 [encorafenib]
In short: as §1

[17] = compound: COC(=O)[C@H](CCSC)NC(=O)C1=C(C=C(C=C1)NC[C@H](CS)N)C2=CC=CC=C2
In short: as §1

[18] = compound: COc1cc(Nc2ncc3c(n2)-c2ccc(Cl)cc2C(c2c(F)cccc2OC)=NC3)ccc1C(=O)O [alisertib]
In short: as §1

[19] = compound: COc1cc2nc(-c3cc(F)ccc3O)nc(N[C@@H]3CNC[C@H]3C(C)(C)O)c2cc1OC
In short: as §1

[20] = compound: COc1cc2ncnc(Nc3ccc(F)c(Cl)c3)c2cc1OCCCN1CCOCC1 [gefitinib]
In short: as §1

Measured: log2 fold change

DCP2 (UniProt Q8IU60)
inactive: [1] -0.05 | [2] -0.038 | [3] 0.014 | [4] 0.016 | [5] -0.061 | [6] -0.028 | [7] 0.059 | [8] -0.13 | [9] -0.023 | [10] -0.01 | [11] 0.023 | [12] -0.195 | [13] -0.013 | [14] -0.045 | [15] 0 | [16] 0 | [17] -0.117 | [18] -0.02 | [19] 0 | [20] 0.041

COTL1 (UniProt Q14019)
active: [7] 0.37
inactive: [1] -0.002 | [2] -0.017 | [3] -0.068 | [4] 0.019 | [5] 0.02 | [6] 0.027 | [8] -0.076 | [9] -0.019 | [10] -0.045 | [11] 0.021 | [12] 0.004 | [13] -0.021 | [14] -0.04 | [15] -0.008 | [16] -0.033 | [17] -0.029 | [18] -0.009 | [19] -0.001 | [20] -0.002

DHX32 (UniProt Q7L7V1)
inactive: [1] 0.173 | [4] -0.026 | [6] -0.106 | [7] 0.137 | [8] 0.003 | [10] -0.011 | [11] 0.019 | [12] 0.027 | [13] 0.044 | [14] -0.043 | [16] 0.062 | [17] 0.048 | [18] 0.017 | [20] 0.02

CSAD isoform 3 (UniProt Q9Y600)
inactive: [6] 0.001 | [10] -0.003 | [12] 0.082 | [13] -0.044
active: [3] 0.456

DAZAP1 (UniProt K7EQ02)
inactive: [18] 0.071 | [20] -0.084

DLGAP5 isoform 3 (UniProt Q15398)
Chain of UniProt Q15398 (Q15398 whole entry, looked up): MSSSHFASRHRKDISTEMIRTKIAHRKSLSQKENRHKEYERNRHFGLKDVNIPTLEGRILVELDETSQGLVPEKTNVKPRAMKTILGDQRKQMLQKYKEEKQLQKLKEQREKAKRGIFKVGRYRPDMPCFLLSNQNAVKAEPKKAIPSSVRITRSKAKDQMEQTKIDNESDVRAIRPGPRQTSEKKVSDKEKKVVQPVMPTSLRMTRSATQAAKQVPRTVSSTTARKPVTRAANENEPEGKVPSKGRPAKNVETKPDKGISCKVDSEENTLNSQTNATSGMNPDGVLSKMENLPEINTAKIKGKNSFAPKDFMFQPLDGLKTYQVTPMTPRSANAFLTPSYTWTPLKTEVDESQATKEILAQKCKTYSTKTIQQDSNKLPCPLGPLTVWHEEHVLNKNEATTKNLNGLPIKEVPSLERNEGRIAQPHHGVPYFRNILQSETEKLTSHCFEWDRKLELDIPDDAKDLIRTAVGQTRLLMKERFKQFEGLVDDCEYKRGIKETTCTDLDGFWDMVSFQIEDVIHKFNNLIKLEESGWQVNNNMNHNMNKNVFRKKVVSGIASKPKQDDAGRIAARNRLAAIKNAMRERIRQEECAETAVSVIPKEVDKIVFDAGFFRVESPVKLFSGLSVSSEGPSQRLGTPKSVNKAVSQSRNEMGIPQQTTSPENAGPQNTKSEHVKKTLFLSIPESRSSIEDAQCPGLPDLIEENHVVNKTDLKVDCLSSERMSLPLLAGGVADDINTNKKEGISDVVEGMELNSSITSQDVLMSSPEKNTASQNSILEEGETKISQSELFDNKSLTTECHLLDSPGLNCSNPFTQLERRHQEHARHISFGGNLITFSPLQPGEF
inactive: [3] 0.281 | [7] -0.165 | [8] -0.03 | [9] 0.165 | [11] 0 | [15] -0.051

DDR1 isoform 5 (UniProt Q08345)
inactive: [3] 0.169 | [4] 0.064 | [6] 0.013 | [7] 0.043 | [9] -0.142 | [10] -0.019 | [11] -0.034 | [12] 0.052 | [15] 0.147 | [16] 0.044 | [17] -0.094 | [18] 0 | [20] 0.046
active: [8] -0.479

DNM2 isoform 4 (UniProt P50570)
inactive: [2] -0.001 | [4] -0.018 | [5] -0.031 | [6] -0.014 | [7] -0.153 | [8] 0.021 | [9] -0.047 | [10] -0.031 | [11] -0.16 | [12] -0.095 | [13] -0.278 | [15] 0.055 | [16] 0.13 | [17] 0.06 | [18] -0.007 | [19] -0.032 | [20] 0.029

DHRS13 (UniProt Q6UX07)
Chain of UniProt Q6UX07 (Q6UX07 whole entry, looked up): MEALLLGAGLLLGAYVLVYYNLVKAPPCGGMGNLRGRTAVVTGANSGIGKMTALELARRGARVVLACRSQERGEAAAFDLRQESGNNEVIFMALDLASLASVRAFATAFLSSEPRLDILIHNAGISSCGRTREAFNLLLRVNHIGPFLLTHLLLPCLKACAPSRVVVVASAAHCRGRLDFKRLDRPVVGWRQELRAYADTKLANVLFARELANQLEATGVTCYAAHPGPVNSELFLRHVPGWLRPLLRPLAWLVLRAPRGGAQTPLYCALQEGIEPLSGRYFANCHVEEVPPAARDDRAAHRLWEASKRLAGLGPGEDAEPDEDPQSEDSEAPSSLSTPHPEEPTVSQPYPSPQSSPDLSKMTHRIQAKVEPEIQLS
inactive: [2] 0.291 | [3] 0.236 | [5] -0.274 | [6] 0.077 | [9] -0.031 | [10] 0.095 | [12] -0.087 | [13] -0.083 | [15] 0.004 | [18] -0.211 | [19] -0.138 | [20] 0.036

CRLS1 (UniProt Q9UJA2)
inactive: [2] 0.063 | [3] 0.014 | [5] 0.005 | [6] 0.017 | [7] 0.022 | [8] -0.301 | [10] -0.008 | [11] 0.056 | [12] 0.007 | [13] 0.068 | [18] 0.076 | [19] -0.017 | [20] 0.079

CSNK1A1 isoform 3 (UniProt P48729)
inactive: [6] -0.199 | [9] -0.175 | [12] -0.138 | [15] 0.068

CHMP4A (UniProt H0YIN6)
inactive: [2] 0.049 | [3] -0.012 | [5] 0.024 | [6] -0.495 | [7] -0.274 | [8] 0.158 | [9] 0.201 | [10] -0.088 | [11] -0.197 | [12] 0.193 | [15] 0.528 | [19] 0.104

DNA2 (UniProt P51530)
Chain of UniProt P51530 (P51530 whole entry, looked up): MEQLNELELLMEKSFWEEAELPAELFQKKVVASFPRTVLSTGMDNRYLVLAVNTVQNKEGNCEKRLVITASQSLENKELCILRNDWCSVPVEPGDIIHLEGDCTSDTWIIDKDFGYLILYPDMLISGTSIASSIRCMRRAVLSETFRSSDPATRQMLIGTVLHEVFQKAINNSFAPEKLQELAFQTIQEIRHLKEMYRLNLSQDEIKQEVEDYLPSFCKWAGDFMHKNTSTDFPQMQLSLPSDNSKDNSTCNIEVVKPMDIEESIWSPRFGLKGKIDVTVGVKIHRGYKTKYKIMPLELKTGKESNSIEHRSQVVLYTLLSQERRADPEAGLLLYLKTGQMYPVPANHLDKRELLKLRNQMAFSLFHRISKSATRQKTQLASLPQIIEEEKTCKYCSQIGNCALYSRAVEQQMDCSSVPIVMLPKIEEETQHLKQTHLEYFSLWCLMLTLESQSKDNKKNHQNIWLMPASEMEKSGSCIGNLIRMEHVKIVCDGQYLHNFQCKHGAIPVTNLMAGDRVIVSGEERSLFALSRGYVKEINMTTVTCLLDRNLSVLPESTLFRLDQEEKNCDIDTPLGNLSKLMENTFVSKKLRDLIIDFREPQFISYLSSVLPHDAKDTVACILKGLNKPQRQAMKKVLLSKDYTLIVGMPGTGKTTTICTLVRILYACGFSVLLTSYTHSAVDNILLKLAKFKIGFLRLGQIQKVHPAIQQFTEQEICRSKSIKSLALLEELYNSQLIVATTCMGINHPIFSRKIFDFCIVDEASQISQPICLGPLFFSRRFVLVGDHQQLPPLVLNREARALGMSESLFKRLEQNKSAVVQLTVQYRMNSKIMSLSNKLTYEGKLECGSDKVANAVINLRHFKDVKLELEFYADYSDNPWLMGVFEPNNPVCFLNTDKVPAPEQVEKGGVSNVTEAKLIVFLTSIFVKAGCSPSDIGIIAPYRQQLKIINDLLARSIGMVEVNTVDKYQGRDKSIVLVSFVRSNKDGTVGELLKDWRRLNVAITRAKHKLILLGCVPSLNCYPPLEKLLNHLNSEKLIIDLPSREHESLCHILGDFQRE
inactive: [1] -0.094 | [4] -0.053 | [6] 0.051 | [7] 0.03 | [8] 0.022 | [9] 0.008 | [10] 0.073 | [11] -0.116 | [12] -0.15 | [13] -0.009 | [14] -0.039 | [15] -0.035 | [16] 0.123 | [17] -0.098 | [18] -0.007 | [20] 0.036

CIC (UniProt I3L1Q4)
inactive: [3] -0.169

CSNK1G3 isoform 4 (UniProt Q9Y6M4)
Chain of UniProt Q9Y6M4 (Q9Y6M4 whole entry, looked up): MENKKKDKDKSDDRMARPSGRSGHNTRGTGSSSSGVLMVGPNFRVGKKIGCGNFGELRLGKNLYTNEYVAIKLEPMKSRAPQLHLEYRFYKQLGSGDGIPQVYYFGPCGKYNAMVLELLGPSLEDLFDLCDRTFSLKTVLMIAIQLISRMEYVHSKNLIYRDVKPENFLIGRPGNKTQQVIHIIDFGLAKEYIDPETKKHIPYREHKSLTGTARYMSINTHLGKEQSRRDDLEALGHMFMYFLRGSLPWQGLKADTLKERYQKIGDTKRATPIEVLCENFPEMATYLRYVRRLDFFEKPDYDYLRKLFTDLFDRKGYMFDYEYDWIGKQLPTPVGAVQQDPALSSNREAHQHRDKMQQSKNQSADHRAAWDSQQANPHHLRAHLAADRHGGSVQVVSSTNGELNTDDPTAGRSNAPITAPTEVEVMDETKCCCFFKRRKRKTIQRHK
inactive: [2] -0.238 | [5] 0.111 | [19] 0.53

CYP4V2 (UniProt Q6ZWL3)
inactive: [2] -0.021 | [3] -0.021 | [5] 0.05 | [6] -0.12 | [9] -0.076 | [10] -0.17 | [12] -0.1 | [13] -0.007 | [15] 0.045 | [19] -0.066

CLASP1 isoform 4 (UniProt Q7Z460)
inactive: [1] 0.272 | [13] 0.046 | [14] 0.223 | [18] 0.063 | [20] 0.107

COL12A1 (UniProt Q99715)
inactive: [1] 0.239 | [2] 0.178 | [4] 0.194 | [5] -0.139 | [9] 0.063 | [10] -0.233 | [13] 0.095 | [14] -0.059 | [15] 0.531 | [16] 0.003 | [17] -0.092
active: [19] 1.32

CPLX1 (UniProt O14810)
Chain of UniProt O14810 (O14810 whole entry, looked up): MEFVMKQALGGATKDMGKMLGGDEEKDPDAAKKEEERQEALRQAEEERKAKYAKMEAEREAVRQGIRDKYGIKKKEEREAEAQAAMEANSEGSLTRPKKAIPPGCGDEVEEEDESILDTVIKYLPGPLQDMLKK
active: [9] 0.893
inactive: [1] 0.034 | [2] 0.057 | [4] -0.026 | [5] 0.029 | [6] -0.074 | [12] 0.04 | [14] 0.144 | [15] -0.127 | [16] -0.017 | [17] -0.415 | [19] -0.005

COL6A3 (UniProt P12111)
inactive: [3] 0.347 | [6] 0.086 | [7] 0.254 | [8] -0.19 | [9] -0.039 | [10] 0.031 | [11] 0.045 | [12] 0.017 | [13] -0.126 | [15] 0.13 | [18] -0.323 | [20] 0.164

DAPK1 isoform 3 (UniProt P53355)
inactive: [1] 0.047 | [2] -0.203 | [5] -0.138 | [6] 0.022 | [7] 0.138 | [8] -0.04 | [9] 0.022 | [10] -0.039 | [11] 0.085 | [12] 0.001 | [13] 0.322 | [14] -0.109 | [15] 0.058 | [18] 0.051 | [19] 0.063 | [20] 0.139

DBF4 (UniProt Q9UBU7)
inactive: [1] 0.001 | [3] 0.054 | [4] -0.015 | [6] 0.001 | [7] -0.003 | [8] -0.245 | [9] 0.001 | [10] -0.004 | [11] -0.118 | [12] -0.072 | [13] -0.025 | [14] -0.023 | [15] -0.058 | [16] 0.04 | [17] -0.072 | [18] -0.028 | [20] -0.029

CXCL14 (UniProt O95715)
Chain of UniProt O95715 (O95715 whole entry, looked up): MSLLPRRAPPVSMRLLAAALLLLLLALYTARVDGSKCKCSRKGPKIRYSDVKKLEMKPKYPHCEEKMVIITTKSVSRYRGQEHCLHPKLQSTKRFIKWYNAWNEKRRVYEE
inactive: [1] 0.252 | [3] 0.079 | [4] 0.189 | [14] -0.235 | [16] -0.034 | [17] 0.066

CHFR (UniProt Q96EP1)
Chain of UniProt Q96EP1 (Q96EP1 whole entry, looked up): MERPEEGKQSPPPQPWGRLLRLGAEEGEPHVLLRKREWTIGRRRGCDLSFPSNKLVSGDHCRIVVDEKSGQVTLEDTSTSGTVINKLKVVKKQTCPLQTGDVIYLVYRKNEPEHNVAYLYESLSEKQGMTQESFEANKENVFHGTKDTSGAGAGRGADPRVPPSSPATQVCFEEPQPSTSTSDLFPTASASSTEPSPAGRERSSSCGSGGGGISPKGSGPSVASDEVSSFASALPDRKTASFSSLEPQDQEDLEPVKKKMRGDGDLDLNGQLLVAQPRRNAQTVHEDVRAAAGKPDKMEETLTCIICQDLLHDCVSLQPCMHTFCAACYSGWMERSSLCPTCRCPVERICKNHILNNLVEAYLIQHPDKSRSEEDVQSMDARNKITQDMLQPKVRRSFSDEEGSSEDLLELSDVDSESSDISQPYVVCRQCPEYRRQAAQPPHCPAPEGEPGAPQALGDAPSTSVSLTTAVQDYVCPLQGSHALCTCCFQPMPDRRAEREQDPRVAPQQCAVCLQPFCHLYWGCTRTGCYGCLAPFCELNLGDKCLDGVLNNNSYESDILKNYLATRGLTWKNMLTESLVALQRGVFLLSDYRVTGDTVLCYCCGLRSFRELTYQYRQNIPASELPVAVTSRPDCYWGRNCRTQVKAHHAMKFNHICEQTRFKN
active: [14] -0.61
inactive: [1] -0.252 | [2] 0.063 | [4] -0.013 | [5] 0.043 | [6] 0.052 | [9] 0.052 | [10] 0.033 | [12] -0.052 | [13] 0.004 | [15] -0.032 | [16] 0.063 | [17] -0.084 | [18] 0.033 | [19] 0.008 | [20] -0.03

CNOT2 (UniProt F8VRS8)
inactive: [13] 0.004

DALRD3 (UniProt Q5D0E6)
inactive: [1] -0.033 | [2] -0.025 | [4] -0.095 | [5] -0.041 | [7] 0.003 | [8] 0.144 | [11] -0.016 | [13] -0.026 | [14] 0.033 | [16] 0.054 | [17] -0.391 | [19] -0.004

DONSON (UniProt Q9NYP3)
Chain of UniProt Q9NYP3 (Q9NYP3 whole entry, looked up): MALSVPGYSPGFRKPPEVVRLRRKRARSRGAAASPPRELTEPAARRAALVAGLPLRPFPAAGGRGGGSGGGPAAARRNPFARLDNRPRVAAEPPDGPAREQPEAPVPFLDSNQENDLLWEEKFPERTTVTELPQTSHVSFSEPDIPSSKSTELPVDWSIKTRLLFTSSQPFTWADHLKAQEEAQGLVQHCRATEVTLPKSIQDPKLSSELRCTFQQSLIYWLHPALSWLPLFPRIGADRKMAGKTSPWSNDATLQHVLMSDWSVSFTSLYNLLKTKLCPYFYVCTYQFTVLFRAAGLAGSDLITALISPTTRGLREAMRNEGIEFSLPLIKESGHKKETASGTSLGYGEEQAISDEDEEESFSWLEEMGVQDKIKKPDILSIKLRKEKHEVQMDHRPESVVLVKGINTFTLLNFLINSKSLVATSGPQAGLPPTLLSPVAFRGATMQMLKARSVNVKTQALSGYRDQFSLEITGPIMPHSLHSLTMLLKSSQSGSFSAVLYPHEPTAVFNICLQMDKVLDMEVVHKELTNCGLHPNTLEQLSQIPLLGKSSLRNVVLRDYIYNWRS
inactive: [2] 0.017 | [3] -0.03 | [5] 0.026 | [6] -0.036 | [7] -0.026 | [8] -0.206 | [9] 0.013 | [10] 0.016 | [11] 0.04 | [12] -0.079 | [13] 0.069 | [15] 0.005 | [18] -0.05 | [19] 0.028 | [20] 0.075

CSDE1 isoform 3 (UniProt O75534)
Chain of UniProt O75534 (O75534 whole entry, looked up): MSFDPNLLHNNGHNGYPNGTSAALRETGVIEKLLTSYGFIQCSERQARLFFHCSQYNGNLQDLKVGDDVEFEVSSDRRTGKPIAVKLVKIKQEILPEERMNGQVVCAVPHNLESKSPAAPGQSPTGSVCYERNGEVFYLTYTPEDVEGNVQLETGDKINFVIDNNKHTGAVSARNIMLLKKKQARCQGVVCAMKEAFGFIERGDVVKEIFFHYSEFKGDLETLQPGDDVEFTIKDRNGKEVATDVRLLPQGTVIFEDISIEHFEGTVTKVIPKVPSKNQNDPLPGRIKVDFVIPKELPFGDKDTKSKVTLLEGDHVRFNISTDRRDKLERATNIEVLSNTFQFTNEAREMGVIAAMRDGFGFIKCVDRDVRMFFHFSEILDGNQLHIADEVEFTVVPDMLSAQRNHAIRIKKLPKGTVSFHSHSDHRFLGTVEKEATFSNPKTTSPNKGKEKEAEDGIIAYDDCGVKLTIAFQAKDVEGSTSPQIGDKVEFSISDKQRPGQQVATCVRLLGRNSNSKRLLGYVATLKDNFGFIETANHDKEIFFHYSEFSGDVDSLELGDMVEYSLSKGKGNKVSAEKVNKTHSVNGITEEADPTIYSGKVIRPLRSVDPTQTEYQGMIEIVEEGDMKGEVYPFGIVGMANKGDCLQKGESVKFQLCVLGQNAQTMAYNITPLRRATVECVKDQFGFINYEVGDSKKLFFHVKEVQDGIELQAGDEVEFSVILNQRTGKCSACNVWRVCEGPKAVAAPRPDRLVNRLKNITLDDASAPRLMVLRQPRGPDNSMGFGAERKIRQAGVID
inactive: [2] -0.014 | [3] 0.05 | [5] -0.193 | [6] 0.113 | [7] -0.064 | [8] -0.104 | [10] 0.07 | [11] 0.029 | [12] -0.014 | [18] -0.011 | [19] 0.28 | [20] -0.09
